# Shown are actives, neighbours in structure and some others; about 21% of the full set was active somewhere.
# MRP reversal – reversal of MRP1-mediated doxorubicin resistance, primary screen, H69AR cells, doxorubicin co-treatment; H69AR cells + 2 uM doxorubicin, CellTiter-Glo, 72 h; AID 602, 2007; differential viability (reversal), % at 10 µM; 85,000 tested, 0.04% active;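 active = viability drop by adding the cancer drug above about 55%, with treated viability meeting a 40% cutoff, limit read from the data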;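 also: viability without doxorubicin minus viability with 2 µM doxorubicin for each compound; larger differential means the compound sensitizes cells more to doxorubicin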
# CYP2C9 inhib – blockers of cytochrome P450 2C9 activity – biochemical, luminescence, ADME assay, primary screen. P11712. CYP2C9 Supersomes, luciferin-H conversion. 96,000 tested, 20% active. AID 777, 2007. inhibition, % at 5 µM;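 active = blocking of liver enzyme CYP2C9 beyond about 50% at 5 µM, limit read from the data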
# Target sequence (P11712 whole entry, looked up): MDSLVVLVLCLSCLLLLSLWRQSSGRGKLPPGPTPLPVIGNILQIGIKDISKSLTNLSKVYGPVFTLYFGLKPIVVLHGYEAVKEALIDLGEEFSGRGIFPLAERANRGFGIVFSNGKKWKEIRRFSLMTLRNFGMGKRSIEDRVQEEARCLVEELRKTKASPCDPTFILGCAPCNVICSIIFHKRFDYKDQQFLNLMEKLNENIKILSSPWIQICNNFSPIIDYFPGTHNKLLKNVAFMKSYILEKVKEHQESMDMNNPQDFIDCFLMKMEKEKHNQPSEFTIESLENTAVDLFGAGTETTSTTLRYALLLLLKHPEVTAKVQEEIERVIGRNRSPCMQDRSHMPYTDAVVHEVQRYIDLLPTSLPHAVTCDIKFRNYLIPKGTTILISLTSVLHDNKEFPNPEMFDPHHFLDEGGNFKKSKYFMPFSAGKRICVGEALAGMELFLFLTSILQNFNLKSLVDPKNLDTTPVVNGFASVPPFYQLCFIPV
# MRP1 act – H69AR viability gain despite doxorubicin, primary screen, MRP-1 activator project, H69AR cells, CellTiter-Glo. viability rescue. viability increase, % at 10 µM. 140,000 tested, 0.61% active;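 active = viability gain under doxorubicin at or above a set limit, the compound median plus 3 SD, cut at about 4.7% in these data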;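 also: MRP-1 overexpressing cells given doxorubicin 25 µM after compound pretreatment; 18-22 h compound pretreatment then 72 h with doxorubicin before readout; 0% = doxorubicin-only wells and 100% = vehicle-treated cells without doxorubicin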
# CYP2C19 inh – blockers of cytochrome P450 2C19 activity – biochemical, luminescence, ADME assay, primary screen. CYP2C19 Supersomes, luciferin-H EGE luminescence, 30 min. inhibition, % at 5 µM. 96,000 tested, 21% active. AID 778, 2007;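 active = CYP2C19 inhibition above a set limit at 5 µM in the primary screen, cut at about 50% in these data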;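 also: plate controls were negative control wells for no effect and 2.5 mM tranylcypromine positive control for full effect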
# CYP2C9 act – human CYP2C9 activators, primary screen, biochemical, luminescence | Cytochrome P450 2C9 (Homo sapiens), P11712 | activation factor at 5 µM | 96,000 tested, 1.4% active | AID 1024, 2008 | recombinant CYP2C9, luciferin-H conversion; active compounds read high; factor 1 = untreated enzyme, 0 = blocked;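 active = activation factor of 2 or more for CYP2C9 at a 5 µM dose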;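 also: 0 = sulfaphenazole-blocked wells and 1 = vehicle-only wells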
# CYP2C19 activ – human CYP2C19 activators, primary screen, biochemical, luminescence. Cytochrome P450 2C19 (Homo sapiens), P33261. recombinant CYP2C19, luciferin-H EGE luminescence; active compounds read high; 0 = fully inhibited enzyme, 1 = untreated enzyme. activation factor at 5 µM. 96,000 tested, under 10 active;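 active = activation factor of at least 2 at 5 µM in the primary screen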;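 also: 0 = wells with 2.5 mM tranylcypromine and 1 = vehicle-only wells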
# The depositor's hits bear a star; x = no result given.
SMILES,MRP reversal,CYP2C9 inhib,MRP1 act,CYP2C19 inh,CYP2C9 act,CYP2C19 activ
COC(=O)CSc1nnc(-c2sc3cc(OC)ccc3c2Cl)n1C,14,-4,-3,56*,1,0.4
COc1ccc(OC)c(C2C3=C(CCCC3=O)NC3=C2C(=O)CCC3)c1,-10,-6,-1,2,1.1,1
Cc1ccc(C(=O)CSc2nnc(COc3ccc(C#N)cc3)n2-c2ccccc2)cc1,3,x,1,x,x,x
O=C(Cn1c(-c2ccccc2)noc1=O)NCc1ccccc1,6,-98,-2,41,2*,0.6
Cc1nnc(NC(=O)C2c3ccccc3Oc3ccccc32)s1,9,x,-1,x,x,x
O=C(CSc1ncn[nH]1)Nc1ccc2c(c1)CCC2,x,x,2,x,x,x
C1=C(CCNc2nnnn2-c2ccccc2)CCCC1,6,44,-2,48,0.6,0.5
Cc1ccsc1C(C(=O)NC1CCCCC1)N(C(=O)c1csnn1)C1CC1 (stereo unspecified),5,12,-1,64*,0.9,0.4
O=C(Nc1cccc(F)c1)Nc1ccccn1,x,22,-1,21,0.8,0.8
COc1ccc(OCCNS(=O)(=O)c2ccccc2)cc1,10,82*,-2,86*,0.2,0.1
Cc1cccc(Oc2coc3cc(OC(=O)c4cc5ccccc5oc4=O)ccc3c2=O)c1,x,-114,-6,-11,2.1*,1.1
CCc1ccc(CCC(=O)Nc2nccs2)o1,10,48,0,58*,0.5,0.4
COc1cc(C)c(C)cc1S(=O)(=O)N1CCN(Cc2ccccc2)CC1,6,63*,1,89*,0.4,0.1
O=C(NCc1ccco1)c1ccc(Cn2c(=O)c3sccc3n(Cc3cccc(F)c3)c2=O)cc1,-3,85*,0,87*,0.1,0.1
COc1ccccc1NS(=O)(=O)c1cccc(C(=O)N/N=C2\CC(=O)CC(C)(C)C2)c1,x,x,-1,x,x,x
CCCCNC(=O)CSc1nc2cc(OC)c(OC)cc2c(=O)n1Cc1ccc(OC)cc1,x,68*,-6,34,0.3,0.7
Cc1nc2c(C(=O)NCc3ccccc3Cl)c[nH]n2c(=O)c1Cl,x,92*,0,30,0.1,0.7
Cc1cccc(-n2ccnc2SCC(=O)N2CCCc3ccccc32)c1C,x,x,-1,x,x,x
Cc1ccc(Cl)c(OCC(=O)OCC(=O)NC2CCCc3ccccc32)c1 (stereo unspecified),x,x,1,x,x,x
O=C(COC(=O)CC12CC3CC(CC(Br)(C3)C1)C2)NC(=O)NCc1ccco1,27,64*,-2,46,0.4,0.5
CC(=O)Nc1cccc(-c2nnc(-c3ccccc3)o2)c1,-6,-70,0,34,1.7,0.7
COCCN(CC(=O)NCc1ccc(OC)cc1)C(=O)CCC(=O)Nc1nccs1,-8,1,-2,6,1,0.9
Cc1ccc(-n2c(SCC(=O)OC(C)C)nnc2-c2ccccn2)cc1,-16,-2,-1,51*,1,0.5
Cc1ccc(S(=O)(=O)N(Cc2ccccc2)c2ccccc2C(=O)NCc2ccco2)cc1,x,99*,-5,48,0,0.5
CC(NC(=O)COC(=O)/C=C/c1cccc(C(F)(F)F)c1)c1ccccc1 (stereo unspecified),x,x,0,x,x,x
O=C(OCCN1C(=O)c2ccccc2C1=O)c1ccc(S(=O)(=O)N2CCCCCC2)cc1,11,82*,0,42,0.2,0.6
CCN(CC)C(=O)COc1ccc(-c2ccccc2)cc1,14,17,0,40,0.8,0.6
COc1cc(S(=O)(=O)N2CCN(c3ccccc3F)CC2)ccc1Cl,5,90*,-1,99*,0.1,0
CCOC(=O)N1CCN(CC(=O)Nc2cc3c(cc2C(C)=O)OCO3)CC1,9,80*,-3,15,0.2,0.8

# High-throughput results deposited in PubChem BioAssay by several laboratories.
